# Assay results taken from PMC7862700, “An all-to-all approach to the identification of sequence-specific readers for epigenetic DNA modifications on cytosine”.
# Legend:
# Experiment in all cases: DAPPL (digital affinity profiling via proximity ligation, sequencing); 10 mM Tris-HCl pH 7.5, 50 mM NaCl, 1 mM DTT, 4% glycerol, room temperature, 30 min; GST-TFs on glutathione beads, 16-mer random dsDNA library, 0.1% formaldehyde crosslink after washing; high values mean tight binding
# FEV = molecular target: T1, FEV (Homo sapiens, UniProt Q99581 1-238); conditions: protein: recombinant; tags: N-terminal GST; dsDNA, one strand shown
# T1 sequence: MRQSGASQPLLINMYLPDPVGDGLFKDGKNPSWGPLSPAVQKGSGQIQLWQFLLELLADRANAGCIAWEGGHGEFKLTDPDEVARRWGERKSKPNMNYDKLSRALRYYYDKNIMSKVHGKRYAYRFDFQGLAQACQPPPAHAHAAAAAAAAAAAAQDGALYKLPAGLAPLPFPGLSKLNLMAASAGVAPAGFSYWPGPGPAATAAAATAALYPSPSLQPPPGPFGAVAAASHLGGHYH
# How it was run: (§1)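 The binding signal reported is, for every hexamer, its read frequency for a factor over its read frequency for the tag-only sample. Reads came from pools of yeast-expressed, GST-fused human transcription factors on glutathione beads, barcoded with DNA and mixed with that sample, which were incubated with 200 nmole of a random double-stranded 16-mer DNA library in Tris/NaCl/DTT/glycerol buffer at room temperature for 30 min. After washing, the pools were crosslinked with 0.1% formaldehyde, proximity-ligated with BsaI/T4 ligase for 1 h at 37 °C, PCR-amplified and sequenced on an Illumina NextSeq500.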
# ETV5 = ETV5 (Homo sapiens, UniProt P41161 1-510); conditions: protein: recombinant; tags: N-terminal GST; dsDNA, one strand shown
# How it was run: as §1
# HSF1 = HSF1 (Homo sapiens, UniProt Q00613 1-529); conditions: protein: recombinant; tags: N-terminal GST; chain copies: 3; dsDNA, one strand shown
# How it was run: as §1
# SPIC = molecular target: T2, SPIC (Homo sapiens, UniProt Q8N5J4 1-248); conditions: protein: recombinant; tags: N-terminal GST; dsDNA, one strand shown
# T2 sequence: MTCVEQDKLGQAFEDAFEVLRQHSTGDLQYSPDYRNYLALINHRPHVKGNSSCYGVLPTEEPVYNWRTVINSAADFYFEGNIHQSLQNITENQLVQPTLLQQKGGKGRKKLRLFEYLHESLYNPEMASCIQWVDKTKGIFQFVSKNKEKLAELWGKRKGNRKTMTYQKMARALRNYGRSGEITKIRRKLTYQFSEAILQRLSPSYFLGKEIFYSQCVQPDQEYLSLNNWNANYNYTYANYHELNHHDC
# How it was run: as §1
# ELF4 = ELF4 (Homo sapiens, UniProt Q99607 1-663); conditions: protein: recombinant; tags: N-terminal GST; dsDNA, one strand shown
# How it was run: as §1
# ELK4 = molecular target: T3, ELK4 (Homo sapiens, UniProt P28324-2 1-405); conditions: protein: recombinant; tags: N-terminal GST; dsDNA, one strand shown
# T3 sequence: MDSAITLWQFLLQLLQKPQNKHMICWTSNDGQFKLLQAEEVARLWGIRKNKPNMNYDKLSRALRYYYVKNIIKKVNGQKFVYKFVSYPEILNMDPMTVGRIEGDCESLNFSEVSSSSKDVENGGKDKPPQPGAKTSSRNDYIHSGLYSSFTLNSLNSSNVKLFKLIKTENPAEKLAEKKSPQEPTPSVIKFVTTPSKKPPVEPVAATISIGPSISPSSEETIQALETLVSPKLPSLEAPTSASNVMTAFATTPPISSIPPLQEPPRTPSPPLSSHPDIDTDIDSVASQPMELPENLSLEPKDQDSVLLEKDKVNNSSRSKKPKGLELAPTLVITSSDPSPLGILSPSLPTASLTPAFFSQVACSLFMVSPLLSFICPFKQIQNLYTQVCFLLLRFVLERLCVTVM
# How it was run: as §1
# ETV2 = molecular target: T4, ETV2 (Homo sapiens, UniProt O00321 1-342); conditions: protein: recombinant; tags: N-terminal GST; dsDNA, one strand shown
# T4 sequence: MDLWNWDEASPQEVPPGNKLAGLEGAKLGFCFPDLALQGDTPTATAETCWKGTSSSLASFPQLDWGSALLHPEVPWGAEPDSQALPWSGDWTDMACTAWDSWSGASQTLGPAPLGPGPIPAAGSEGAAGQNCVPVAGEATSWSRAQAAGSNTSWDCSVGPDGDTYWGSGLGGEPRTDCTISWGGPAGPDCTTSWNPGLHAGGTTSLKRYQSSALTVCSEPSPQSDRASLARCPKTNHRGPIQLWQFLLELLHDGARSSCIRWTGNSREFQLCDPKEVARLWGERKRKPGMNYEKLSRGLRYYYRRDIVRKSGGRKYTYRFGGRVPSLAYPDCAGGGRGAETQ
# How it was run: as §1
# ELF3 = molecular target: T5, ELF3 (Homo sapiens, UniProt P78545 1-371); conditions: protein: recombinant; tags: N-terminal GST; dsDNA, one strand shown
# T5 sequence: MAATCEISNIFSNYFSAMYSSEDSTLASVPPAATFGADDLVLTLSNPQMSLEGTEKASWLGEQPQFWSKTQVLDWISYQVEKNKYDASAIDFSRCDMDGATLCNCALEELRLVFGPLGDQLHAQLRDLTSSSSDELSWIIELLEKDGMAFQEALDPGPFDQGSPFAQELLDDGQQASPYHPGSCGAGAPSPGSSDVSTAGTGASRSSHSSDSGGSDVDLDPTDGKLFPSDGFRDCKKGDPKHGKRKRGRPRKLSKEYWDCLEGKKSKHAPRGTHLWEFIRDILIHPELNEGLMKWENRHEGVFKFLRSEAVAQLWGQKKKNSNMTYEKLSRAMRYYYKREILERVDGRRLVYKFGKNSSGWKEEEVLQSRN
# How it was run: as §1
# ETV1 = ETV1 (Homo sapiens, UniProt P50549 1-477); conditions: protein: recombinant; tags: N-terminal GST; dsDNA, one strand shown
# How it was run: as §1
# ERF = molecular target: T6, ERF (Homo sapiens, UniProt P50548 1-548); conditions: protein: recombinant; tags: N-terminal GST; dsDNA, one strand shown
# T6 sequence: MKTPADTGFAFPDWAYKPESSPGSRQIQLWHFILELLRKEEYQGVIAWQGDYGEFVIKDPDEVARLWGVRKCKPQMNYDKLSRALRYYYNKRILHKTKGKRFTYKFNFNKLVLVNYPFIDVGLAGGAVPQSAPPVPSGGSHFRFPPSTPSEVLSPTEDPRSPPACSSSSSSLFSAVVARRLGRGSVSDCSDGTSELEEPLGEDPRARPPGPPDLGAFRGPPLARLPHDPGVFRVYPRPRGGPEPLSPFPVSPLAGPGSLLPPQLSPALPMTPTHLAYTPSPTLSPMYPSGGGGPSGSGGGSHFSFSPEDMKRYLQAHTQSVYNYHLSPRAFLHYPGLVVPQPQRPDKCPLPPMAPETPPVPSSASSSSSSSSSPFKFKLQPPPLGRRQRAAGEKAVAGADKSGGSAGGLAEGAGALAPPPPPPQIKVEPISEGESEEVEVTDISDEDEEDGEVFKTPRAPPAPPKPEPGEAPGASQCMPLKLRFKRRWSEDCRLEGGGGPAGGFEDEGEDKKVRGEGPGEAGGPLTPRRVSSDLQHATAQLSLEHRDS
# How it was run: as §1
# ETV3L = molecular target: T7, ETV3L (Homo sapiens, UniProt Q6ZN32 1-361); conditions: protein: recombinant; tags: N-terminal GST; dsDNA, one strand shown
# T7 sequence: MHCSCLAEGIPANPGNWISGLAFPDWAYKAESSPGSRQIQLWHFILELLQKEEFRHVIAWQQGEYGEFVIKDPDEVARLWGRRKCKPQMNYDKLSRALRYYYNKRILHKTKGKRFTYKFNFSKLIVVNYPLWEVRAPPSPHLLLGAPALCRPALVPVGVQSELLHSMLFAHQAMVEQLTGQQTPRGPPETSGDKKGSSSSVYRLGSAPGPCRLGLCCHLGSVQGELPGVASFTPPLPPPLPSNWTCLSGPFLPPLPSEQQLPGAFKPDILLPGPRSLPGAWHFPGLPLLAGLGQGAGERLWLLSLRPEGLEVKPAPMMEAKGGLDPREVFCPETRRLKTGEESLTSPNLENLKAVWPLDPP
# How it was run: as §1
# ETS2 = molecular target: T8, ETS2 (Homo sapiens, UniProt P15036 1-469); conditions: protein: recombinant; tags: N-terminal GST; dsDNA, one strand shown
# T8 sequence: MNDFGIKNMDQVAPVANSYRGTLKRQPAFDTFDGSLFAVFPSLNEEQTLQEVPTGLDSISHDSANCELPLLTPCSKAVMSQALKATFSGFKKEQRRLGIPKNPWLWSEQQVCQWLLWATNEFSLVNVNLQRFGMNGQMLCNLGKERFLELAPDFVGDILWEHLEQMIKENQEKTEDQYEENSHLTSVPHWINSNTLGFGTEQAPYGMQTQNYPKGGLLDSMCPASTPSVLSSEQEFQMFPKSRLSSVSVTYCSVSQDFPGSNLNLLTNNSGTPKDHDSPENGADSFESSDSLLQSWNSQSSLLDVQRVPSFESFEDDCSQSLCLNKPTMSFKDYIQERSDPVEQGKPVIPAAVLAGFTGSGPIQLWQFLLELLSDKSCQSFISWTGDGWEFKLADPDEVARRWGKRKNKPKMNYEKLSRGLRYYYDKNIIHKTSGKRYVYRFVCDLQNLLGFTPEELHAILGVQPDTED
# How it was run: as §1
# SPDEF = molecular target: T9, SPDEF (Homo sapiens, UniProt O95238 1-335); conditions: protein: recombinant; tags: N-terminal GST; dsDNA, one strand shown
# T9 sequence: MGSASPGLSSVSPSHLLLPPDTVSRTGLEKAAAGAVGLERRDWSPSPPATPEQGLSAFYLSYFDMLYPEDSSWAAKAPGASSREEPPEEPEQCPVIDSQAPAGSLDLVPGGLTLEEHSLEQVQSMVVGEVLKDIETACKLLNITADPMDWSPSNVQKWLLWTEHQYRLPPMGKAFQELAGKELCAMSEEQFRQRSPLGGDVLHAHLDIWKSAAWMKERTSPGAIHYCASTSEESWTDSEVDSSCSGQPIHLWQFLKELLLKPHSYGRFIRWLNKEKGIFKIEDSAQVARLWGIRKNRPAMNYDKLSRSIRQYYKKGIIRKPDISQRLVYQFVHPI
# How it was run: as §1
# ETV7 = molecular target: T10, ETV7 (Homo sapiens, UniProt Q9Y603 1-341); conditions: protein: recombinant; tags: N-terminal GST; dsDNA, one strand shown
# T10 sequence: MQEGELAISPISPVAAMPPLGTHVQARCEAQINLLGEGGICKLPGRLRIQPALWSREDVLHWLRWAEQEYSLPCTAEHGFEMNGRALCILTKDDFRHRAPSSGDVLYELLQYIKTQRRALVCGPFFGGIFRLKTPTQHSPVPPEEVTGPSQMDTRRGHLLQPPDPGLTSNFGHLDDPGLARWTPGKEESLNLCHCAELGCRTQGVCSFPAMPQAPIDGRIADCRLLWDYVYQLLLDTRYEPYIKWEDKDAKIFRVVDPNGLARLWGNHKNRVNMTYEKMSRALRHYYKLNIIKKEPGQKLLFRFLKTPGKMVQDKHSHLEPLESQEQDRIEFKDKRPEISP
# How it was run: as §1
# ELF5 = molecular target: T11, ELF5 (Homo sapiens, UniProt Q9UKW6-2 1-255); conditions: protein: recombinant; tags: N-terminal GST; dsDNA, one strand shown
# T11 sequence: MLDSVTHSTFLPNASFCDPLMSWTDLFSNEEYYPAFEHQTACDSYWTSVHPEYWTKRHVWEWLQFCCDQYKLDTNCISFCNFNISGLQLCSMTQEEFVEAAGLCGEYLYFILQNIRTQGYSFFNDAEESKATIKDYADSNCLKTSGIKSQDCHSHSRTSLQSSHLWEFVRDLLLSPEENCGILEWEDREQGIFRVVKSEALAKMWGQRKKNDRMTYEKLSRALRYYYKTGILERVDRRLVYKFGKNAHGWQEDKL
# How it was run: as §1
# ETV3 = molecular target: T12, ETV3 (Homo sapiens, UniProt P41162-2 1-143); conditions: protein: recombinant; tags: N-terminal GST; dsDNA, one strand shown
# T12 sequence: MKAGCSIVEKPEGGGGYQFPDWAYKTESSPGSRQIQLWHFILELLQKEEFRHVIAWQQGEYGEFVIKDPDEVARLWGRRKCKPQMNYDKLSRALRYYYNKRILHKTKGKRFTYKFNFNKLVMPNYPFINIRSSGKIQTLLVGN
# How it was run: as §1
# ETV6 = ETV6 (Homo sapiens, UniProt P41212 1-452); conditions: protein: recombinant; tags: N-terminal GST; dsDNA, one strand shown
# How it was run: as §1
# Chain of ETV5 (P41161 whole entry): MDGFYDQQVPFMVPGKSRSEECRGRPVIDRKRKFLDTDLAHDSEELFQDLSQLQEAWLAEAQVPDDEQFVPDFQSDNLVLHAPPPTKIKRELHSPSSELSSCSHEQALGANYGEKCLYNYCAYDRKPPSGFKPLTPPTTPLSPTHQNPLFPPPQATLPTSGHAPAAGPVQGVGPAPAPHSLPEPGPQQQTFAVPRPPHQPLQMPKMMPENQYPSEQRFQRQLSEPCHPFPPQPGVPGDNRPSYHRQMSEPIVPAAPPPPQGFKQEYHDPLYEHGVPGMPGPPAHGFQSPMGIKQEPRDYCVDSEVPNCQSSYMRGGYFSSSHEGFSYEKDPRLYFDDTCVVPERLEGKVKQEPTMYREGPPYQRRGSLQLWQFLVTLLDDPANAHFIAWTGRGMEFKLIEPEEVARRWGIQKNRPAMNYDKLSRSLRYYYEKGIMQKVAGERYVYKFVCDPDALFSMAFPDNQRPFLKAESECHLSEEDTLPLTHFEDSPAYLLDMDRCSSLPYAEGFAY
# Chain of ELF4 (Q99607 whole entry): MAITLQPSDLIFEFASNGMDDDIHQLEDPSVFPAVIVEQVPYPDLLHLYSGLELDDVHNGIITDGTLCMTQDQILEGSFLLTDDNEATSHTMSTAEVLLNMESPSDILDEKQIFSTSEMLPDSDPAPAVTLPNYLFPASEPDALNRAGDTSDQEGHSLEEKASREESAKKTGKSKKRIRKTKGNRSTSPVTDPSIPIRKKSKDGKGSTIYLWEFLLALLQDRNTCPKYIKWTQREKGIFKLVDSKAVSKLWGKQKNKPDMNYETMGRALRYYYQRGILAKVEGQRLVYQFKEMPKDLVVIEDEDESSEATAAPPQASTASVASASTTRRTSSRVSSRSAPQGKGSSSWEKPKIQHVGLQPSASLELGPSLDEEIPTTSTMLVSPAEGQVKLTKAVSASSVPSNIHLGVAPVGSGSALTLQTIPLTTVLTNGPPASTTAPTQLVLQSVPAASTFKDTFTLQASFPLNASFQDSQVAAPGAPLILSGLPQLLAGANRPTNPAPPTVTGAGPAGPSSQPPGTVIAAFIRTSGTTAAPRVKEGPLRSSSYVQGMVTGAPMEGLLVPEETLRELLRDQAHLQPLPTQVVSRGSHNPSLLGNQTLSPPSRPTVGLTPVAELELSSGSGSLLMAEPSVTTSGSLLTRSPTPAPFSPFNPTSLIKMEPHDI
# Chain of ETV6 (P41212 whole entry): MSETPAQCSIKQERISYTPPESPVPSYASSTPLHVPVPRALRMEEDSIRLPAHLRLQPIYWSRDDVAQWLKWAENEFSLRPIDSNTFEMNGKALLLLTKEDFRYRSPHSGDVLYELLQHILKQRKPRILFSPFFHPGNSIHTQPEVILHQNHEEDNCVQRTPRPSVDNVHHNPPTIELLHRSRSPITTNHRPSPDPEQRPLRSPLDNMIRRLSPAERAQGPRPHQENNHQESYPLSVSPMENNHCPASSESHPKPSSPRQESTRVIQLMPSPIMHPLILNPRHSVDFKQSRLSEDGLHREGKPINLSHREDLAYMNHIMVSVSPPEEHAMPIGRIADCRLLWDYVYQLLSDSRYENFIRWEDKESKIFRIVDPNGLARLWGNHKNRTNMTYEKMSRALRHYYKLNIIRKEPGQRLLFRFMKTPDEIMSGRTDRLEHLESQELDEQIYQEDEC
# Chain of ETV1 (P50549 whole entry): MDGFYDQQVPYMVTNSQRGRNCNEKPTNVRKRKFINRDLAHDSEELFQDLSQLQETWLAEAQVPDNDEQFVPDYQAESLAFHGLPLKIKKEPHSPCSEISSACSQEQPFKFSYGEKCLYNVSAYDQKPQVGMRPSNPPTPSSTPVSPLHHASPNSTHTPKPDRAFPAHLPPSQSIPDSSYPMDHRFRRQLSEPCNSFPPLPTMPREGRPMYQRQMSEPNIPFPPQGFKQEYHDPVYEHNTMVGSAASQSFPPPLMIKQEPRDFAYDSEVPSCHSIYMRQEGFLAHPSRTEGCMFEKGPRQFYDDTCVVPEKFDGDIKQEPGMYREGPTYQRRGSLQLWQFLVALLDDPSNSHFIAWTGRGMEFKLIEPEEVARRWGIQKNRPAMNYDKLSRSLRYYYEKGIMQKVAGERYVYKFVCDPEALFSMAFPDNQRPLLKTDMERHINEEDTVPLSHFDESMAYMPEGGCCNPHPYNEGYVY
# Chain of HSF1 (Q00613 whole entry): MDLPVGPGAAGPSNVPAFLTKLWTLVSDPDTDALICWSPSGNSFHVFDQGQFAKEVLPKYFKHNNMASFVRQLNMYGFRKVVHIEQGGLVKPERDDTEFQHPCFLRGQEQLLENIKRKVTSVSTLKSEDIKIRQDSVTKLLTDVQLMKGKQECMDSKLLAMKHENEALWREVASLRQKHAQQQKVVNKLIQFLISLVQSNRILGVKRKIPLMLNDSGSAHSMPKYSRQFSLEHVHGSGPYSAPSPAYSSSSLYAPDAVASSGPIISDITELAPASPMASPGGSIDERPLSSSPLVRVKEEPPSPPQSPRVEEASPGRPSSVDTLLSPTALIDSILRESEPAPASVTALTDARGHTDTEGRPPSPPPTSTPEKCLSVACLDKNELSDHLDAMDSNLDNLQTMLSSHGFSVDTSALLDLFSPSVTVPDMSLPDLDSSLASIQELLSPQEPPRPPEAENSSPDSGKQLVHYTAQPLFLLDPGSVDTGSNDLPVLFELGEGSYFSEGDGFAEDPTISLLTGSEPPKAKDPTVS
sequence,measurement,setting,value
GTTCCG,binding signal,FEV,"1.99 fold enrichment (6-mer frequency, TF over GST control)"
same,binding signal,ETV5,"1.94 fold enrichment (6-mer frequency, TF over GST control)"
same,binding signal,HSF1,"1.05 fold enrichment (6-mer frequency, TF over GST control)"
same,binding signal,SPIC,"2.08 fold enrichment (6-mer frequency, TF over GST control)"
same,binding signal,ELF4,"1.64 fold enrichment (6-mer frequency, TF over GST control)"
same,binding signal,ELK4,"1.79 fold enrichment (6-mer frequency, TF over GST control)"
same,binding signal,ETV2,"1.61 fold enrichment (6-mer frequency, TF over GST control)"
same,binding signal,ELF3,"1.82 fold enrichment (6-mer frequency, TF over GST control)"
same,binding signal,ETV1,"2.07 fold enrichment (6-mer frequency, TF over GST control)"
same,binding signal,ERF,"1.74 fold enrichment (6-mer frequency, TF over GST control)"
same,binding signal,ETV3L,"1.93 fold enrichment (6-mer frequency, TF over GST control)"
same,binding signal,ETS2,"1.98 fold enrichment (6-mer frequency, TF over GST control)"
same,binding signal,SPDEF,"2.25 fold enrichment (6-mer frequency, TF over GST control)"
same,binding signal,ETV7,"1.67 fold enrichment (6-mer frequency, TF over GST control)"
same,binding signal,ELF5,"2.5 fold enrichment (6-mer frequency, TF over GST control)"
same,binding signal,ETV3,"2.17 fold enrichment (6-mer frequency, TF over GST control)"
same,binding signal,ETV6,"1.9 fold enrichment (6-mer frequency, TF over GST control)"
